Most compounds without a hit are left out; they make up all but 2.8% or so of the library.
KKLEB tox: counter-screen for CF NF-kB inhibitors: cytotoxicity; hit rate 0.36% among 360,000; activity change (cytotoxicity), % at 5 µM; KKLEB CF airway cells viability, ATPlite luminescence, overnight; hits give low values; cells stimulated with P. aeruginosa culture filtrate; AID 602141;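 active = corrected activity change at or below -50% at 5 µM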
CF NFkB inh: cystic fibrosis NF-kB activation inhibition; KKLEB NF-kB-GFP reporter, PAF-induced, GFP fluorescence overnight; inhibition, % at 5 µM; hit rate 0.86% among 360,000;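 active = at least 50% inhibition at 5 µM, scaled per plate between neutral and stimulator controls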;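 also: PAF is a Pseudomonas aeruginosa culture filtrate used as stimulus; plate controls were PAF-stimulated DMSO wells for no effect and unstimulated DMSO wells for full effect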
HIF-2a block: HIF-2a inhibition; 786-0 RCC cells HIF-2a reporter, luciferase luminescence, overnight; inhibition, % at 18.8 µM; hit rate 0.72% among 360,000; AID 624352;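 active = inhibition of the luminescence signal of 40% or more relative to plate controls, in a single-dose primary screen at 18.75 µM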
TRPM1 prom inh: MITF TRPM1 promoter inhibition in SK-MEL-5 cells; hit rate 0.83% among 330,000; SK-MEL-5 TRPM1 promoter luciferase, 24 h; inhibition, % at 12.5 µM;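 active = mean inhibition across replicates of 60% or more, whatever share of single replicates reaches that level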
Peg3 promoter: inhibitors of Peg3 promoter; inhibition, % at 20 µM; HeLa PEG-Prom luciferase reporter, luminescence, overnight; AID 588405; hit rate 1.7% among 360,000;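 active = inhibition of at least 50% at 20 µM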
Beta2AR agonist: human beta-2 adrenergic receptor agonism by FAP; hit rate 0.43% among 340,000; response, % (no concentration beside the values); Am2.2-beta2AR cells, FAP receptor internalization, flow cytometry;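 active = response above a set limit, near 3 SD of response in nonfluorescent compounds, cut at about 42% in these data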
Target sequence (P07550 whole entry, looked up): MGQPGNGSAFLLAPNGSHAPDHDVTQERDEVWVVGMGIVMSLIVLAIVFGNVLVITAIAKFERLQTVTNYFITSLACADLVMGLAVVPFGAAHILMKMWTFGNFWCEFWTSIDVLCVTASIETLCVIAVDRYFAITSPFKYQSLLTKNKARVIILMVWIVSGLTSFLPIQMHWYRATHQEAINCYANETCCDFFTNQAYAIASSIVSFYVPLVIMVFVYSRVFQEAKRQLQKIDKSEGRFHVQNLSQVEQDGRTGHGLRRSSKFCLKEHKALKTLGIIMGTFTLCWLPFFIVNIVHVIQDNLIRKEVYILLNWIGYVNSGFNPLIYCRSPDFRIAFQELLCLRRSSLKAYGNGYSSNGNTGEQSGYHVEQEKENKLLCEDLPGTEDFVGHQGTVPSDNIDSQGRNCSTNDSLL
* marks the source's active call; other numbers are inactive results.

O=C1C=CC(=O)N1Cc1ccncc1 was read as KKLEB tox 7, CF NFkB inh -23, HIF-2a block 4, TRPM1 prom inh 8, Peg3 promoter 12 and Beta2AR agonist -1.
COc1ccc(C(=O)Nc2cc(C)on2)c(OC)c1 was read as KKLEB tox -1, CF NFkB inh -8, HIF-2a block -296, TRPM1 prom inh -112, Peg3 promoter -301 and Beta2AR agonist -9.
For CCn1c(SCC(=O)Nc2nc(-c3ccc(C)cc3)cs2)nnc1-c1ccccc1 the results were KKLEB tox 2, CF NFkB inh -10, HIF-2a block -39, TRPM1 prom inh 5, Peg3 promoter -12 and Beta2AR agonist -1.
`Cc1cccc2nc(-c3ccco3)c(Nc3ccccc3)n12` gave KKLEB tox 0, CF NFkB inh -13, HIF-2a block 15, TRPM1 prom inh 4, Peg3 promoter 3 and Beta2AR agonist 3.
Cc1ccc(C(=O)NCCNc2nc3cc(C)c(C)cc3cc2C)cc1 was read as KKLEB tox -12, CF NFkB inh 12, HIF-2a block 22, TRPM1 prom inh -15, Peg3 promoter 61* and Beta2AR agonist 10.
Screening N#CC(c1ccc(N)cc1)C(CC(=O)c1ccccc1)c1ccccc1 (stereo unspecified) returned KKLEB tox 6, CF NFkB inh -2, HIF-2a block -69 and Peg3 promoter -58.
Screening Cc1cc(C)n(-c2nc(NCCN(C)C)c3c4c(sc3n2)CCCC4)n1 returned KKLEB tox -25, CF NFkB inh 27, HIF-2a block -66, TRPM1 prom inh 66*, Peg3 promoter 103* and Beta2AR agonist 38.
O=[N+]([O-])c1ccc(NN=Cc2cc(Br)ccc2O)nc1 was read as KKLEB tox -18, CF NFkB inh 34, HIF-2a block -23, TRPM1 prom inh 35, Peg3 promoter 2 and Beta2AR agonist 5.
`CCOC(=O)/C(C#N)=C/c1cccc(C)c1` gave KKLEB tox -6, CF NFkB inh -6, HIF-2a block 11, TRPM1 prom inh 3, Peg3 promoter 73* and Beta2AR agonist -7.
CCn1c2ccccc2c2cc(N=C3SC(CC(=O)Nc4ccccc4OC)C(=O)N3C)ccc21 (stereo unspecified) was read as KKLEB tox -4, CF NFkB inh 6, HIF-2a block 13, TRPM1 prom inh 7, Peg3 promoter 11 and Beta2AR agonist -1.
Screening CC(C)C[C@@H](CN1CCC[C@@H]1CN1C(=S)NC[C@@H]1Cc1ccc(O)cc1)N1C[C@H](Cc2ccc(O)cc2)N(CCc2ccccc2)C1=S returned KKLEB tox -11, CF NFkB inh 37, HIF-2a block -22 and Peg3 promoter 78*.
`CCCNCC1C(Oc2ccc(Cl)cc2Cl)C(=O)N1c1cccc(C)c1C` (stereo unspecified) gave KKLEB tox -13, CF NFkB inh 20, HIF-2a block 6, TRPM1 prom inh 11, Peg3 promoter 62* and Beta2AR agonist 2.
For Cc1ccc(F)c(S(=O)(=O)NC(=O)C2(C)CCN2C(=O)Cc2cc(F)ccc2F)c1 (stereo unspecified) the results were KKLEB tox 14, CF NFkB inh -31, HIF-2a block -2 and Peg3 promoter 7.
`Cc1ccc2nc3n(c(=O)c2c1)-c1cc2ccccc2cc1C(=O)NC3Cc1ccc(O)cc1` (stereo unspecified) gave KKLEB tox -7, CF NFkB inh -22, HIF-2a block 10 and Peg3 promoter 69*.
Screening CCCCCc1cc(=O)oc2c(C(CCN(CC)CC)c3ccc(OC)cc3)c(OC)cc(OC)c12 (stereo unspecified) returned KKLEB tox -8, CF NFkB inh 3, HIF-2a block 19, TRPM1 prom inh 81*, Peg3 promoter 101* and Beta2AR agonist 13.
Screening CCOC(=O)N1CCN(C(=O)c2cc(-c3ccc(OCC)cc3)nc3ccccc23)CC1 returned KKLEB tox -75*, CF NFkB inh 10, HIF-2a block -279, TRPM1 prom inh -7, Peg3 promoter -64 and Beta2AR agonist 21.
For C/C(=N/NC(=O)C(O)(c1ccccc1)c1ccccc1)c1ccc([N+](=O)[O-])o1 the results were KKLEB tox 12, CF NFkB inh -10, HIF-2a block 0, TRPM1 prom inh 65*, Peg3 promoter 2 and Beta2AR agonist 1.
`c1ccc(CN2CCC(Nc3nc(-c4ccccc4)nc4ccccc34)CC2)cc1` gave KKLEB tox -7, CF NFkB inh -5, HIF-2a block 5, TRPM1 prom inh 5, Peg3 promoter 75* and Beta2AR agonist 19.
